Screening results deposited in PubChem BioAssay by The Scripps Research Institute Molecular Screening Center.
GSTO1 inh: GSTO1 inhibition, counter-screen for RBBP9 inhibitors; recombinant GSTO1, activity-based probe fluorescence polarization; 300,000 tested, 1.1% active; AID 1974; inhibition, % at 5.96 µM;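 active means inhibition above the campaign mean inhibition plus 3 SD, cut at about 35% in these data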
PME-1 primary: blocks human protein phosphatase methylesterase 1; inhibition, % at 5.9 µM; recombinant PME-1, FP-Rh probe fluorescence polarization; 320,000 tested, 0.53% active; Q9Y570;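 active means inhibition above the campaign mean of all compounds plus 3 SD, cut at about 26% in these data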;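 further: competitive labeling of PME-1 active site by serine hydrolase directed probe; inhibitors block probe labeling so polarization falls and inhibition rises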
LYPLA2 counter: counter-screen for PME1 inhibitors: inhibitors of human LYPLA2 | O95372 | recombinant LYPLA2, FP-Rh probe fluorescence polarization | inhibition, % at 5.9 µM | 320,000 tested, 0.38% active | AID 2177;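 active means inhibition above the screen-wide mean plus 3 SD, limit set per campaign, cut at about 26% in these data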
Target sequence (O95372 whole entry, looked up): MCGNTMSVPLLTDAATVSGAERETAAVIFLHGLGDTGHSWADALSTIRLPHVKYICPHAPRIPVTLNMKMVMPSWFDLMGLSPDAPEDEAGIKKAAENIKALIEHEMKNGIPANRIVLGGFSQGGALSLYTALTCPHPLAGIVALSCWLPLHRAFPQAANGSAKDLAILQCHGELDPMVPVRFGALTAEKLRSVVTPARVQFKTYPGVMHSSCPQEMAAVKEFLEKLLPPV
LYPLA1 counter: LYPLA1 (human) inhibition in PME1 counter-screen; O75608; recombinant LYPLA1, FP-Rh probe fluorescence polarization; inhibition, % at 5.9 µM; 320,000 tested, 0.16% active; AID 2174;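 active means inhibition above the mean of all tested compounds plus 3 SD, set per campaign, cut at about 14% in these data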;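 further: inhibitors block serine hydrolase probe labeling of LYPLA1 so polarization falls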
Target sequence (O75608 whole entry, looked up): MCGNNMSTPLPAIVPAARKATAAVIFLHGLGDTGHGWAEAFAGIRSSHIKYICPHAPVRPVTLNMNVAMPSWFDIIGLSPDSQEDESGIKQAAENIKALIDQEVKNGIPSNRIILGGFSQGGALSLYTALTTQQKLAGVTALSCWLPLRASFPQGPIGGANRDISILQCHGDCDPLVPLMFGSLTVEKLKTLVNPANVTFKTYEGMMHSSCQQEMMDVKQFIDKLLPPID
PAD4 FP inh: blocks human protein arginine deiminase 4; Q9UM07; recombinant PAD4, RCA probe fluorescence polarization; inhibition, % at 6.36 µM; 330,000 tested, 0.41% active;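 active means percent inhibition above a cutoff equal to the mean of all tested compounds plus 3 SD, cut at about 15% in these data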
Fam108B counter: blocks mouse Fam108B hydrolase in RBBP9 counter-screen | recombinant Fam108B, FP-Rh probe fluorescence polarization | inhibition, % at 9.51 µM | 300,000 tested, 0.33% active;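 active means inhibition above the screen mean inhibition plus 3 SD, computed separately per campaign, cut at about 18% in these data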;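 further: inhibitors lower polarization as less probe binds the enzyme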
Large screens that a line does not name were inactive. A selection: hits, their analogues and other compounds. The true share with any hit is near 1.8%.

CCN(CC)S(=O)(=O)c1ccc(C)c(NC(=O)COC(=O)c2ccc(C)c(S(=O)(=O)N3CCOCC3)c2)c1	PME-1 primary 51.5
COc1ccc(NC(=O)Nc2c(O)ccc3ccccc23)cc1	GSTO1 inh 37
CC(=O)Nc1ccc(Sc2ccccc2C(=O)Nc2ccc(F)cc2)cn1	none
CCOC(=O)C1CCCN(S(=O)(=O)c2ccc3c(c2)CC(C)N3C(=O)C2CC2)C1 (stereo not drawn)	none
O=C(CCCCl)Nc1c2c(nn1-c1ccccc1)CSC2	none
O=C(/C=C/c1ccco1)N1CCN(S(=O)(=O)/C=C/c2ccccc2)CC1	none
CC(=O)N(C)C1=C(O)c2ccccc2C(=O)C1=O	none
O=C(N/N=C/c1ccc(OCc2ccccc2)cc1)c1ccncc1	none
N#CC1=C(N)C(C#N)(C#N)C(c2ccncc2)C2CN(C(=O)OCc3ccccc3)CC=C12 (stereo not drawn)	PME-1 primary 31
O=C(CNc1cccc2ccccc12)N/N=C/C(Br)=C/c1ccccc1	PME-1 primary 26.6
N#Cc1ccccc1S(=O)c1ccccc1C(=O)Nc1ccccc1 (stereo not drawn)	none
C/C(=N\NC(=O)c1cccc(O)c1)c1cccc(NC(=O)c2ccc(F)cc2)c1	none
CCOC(=O)C1(CC2CCCCO2)CCN(Cc2ccc(OC)cc2F)CC1 (stereo not drawn)	none
COc1ccc(NC(=O)CCC(=O)N2CCCC2)c([N+](=O)[O-])c1	none
CCc1cc(C(=O)OCC(=O)N2CCC(c3ccccc3)=N2)sc1C	none
CCN1C(=O)N[C@@H](c2cccs2)C(C(C)=O)=C1C	none
Cc1ccc(C(NC(=O)N2CCOCC2)=C(Cl)Cl)cc1F	GSTO1 inh 36
O=c1ccc(-c2ccccc2)nn1Cc1ccc(Cl)cc1	LYPLA2 counter 38
COc1ccc(/C=N\NC(=O)c2cc(O)c(O)c(O)c2)cc1CN1CCN(c2ccc(F)cc2)CC1	GSTO1 inh 52.4
NC(=S)N/N=C/c1ccccc1O	none
CC1=CC(=Nc2c(C)n(C)n(-c3ccccc3)c2=O)C=C(C)C1=O	GSTO1 inh 50.5
CCCCn1c(/C=N/Nc2nc3ccccc3[nH]2)nc2ccccc21	PME-1 primary 52
CN(C)S(=O)(=O)c1cccc(C(=O)Nc2n[nH]c(C(F)(F)F)n2)c1	none
C=CCn1c(SCC(=O)c2ccc(Br)cc2)nnc1C(CC(C)C)NC(=O)c1cccs1 (stereo not drawn)	GSTO1 inh 36
CN=C(Nc1cccnc1)c1ccccc1	none
Cc1cc(Nc2nn(C)c(N)c2C#N)ccc1F	none
Cc1ccc(C(=O)CSc2nnc(COc3ccccc3)o2)cc1	GSTO1 inh 37
C=CCC(NC(C)c1ccccc1)c1ccco1 (stereo not drawn)	none
N#Cc1ccccc1Cn1c(=O)n(-c2ccc(CC(=O)NCc3ccco3)cc2)c(=O)c2sccc21	PME-1 primary 37
CCOc1ccc(-c2n[nH]c(C)c2Oc2ccc(OC)cc2)c(O)c1	none
COC(=O)NC(NS(=O)(=O)c1ccccc1)(C(=O)OC)C(F)(F)F (stereo not drawn)	GSTO1 inh 36.1
O=C(NC1CCCCC1)C(c1ccc(O)c(O)c1)N(C(=O)Cn1nnc2ccccc21)c1cccc(O)c1 (stereo not drawn)	GSTO1 inh 36
COC(=O)c1sc2ccccc2c1-n1cccc1C(=O)C(=O)Nc1ccc(Cl)cc1	none
Cc1cccc(NC(=O)c2ccc(S(=O)(=O)NCc3cccnc3)cc2)c1	none
Cc1cc(C)c(C)c(OC(=O)c2sc(Cl)nc2C)c1	GSTO1 inh 36
COC(=O)CCCC1=CC2=CC(=O)C(C)(OC(=O)c3cccs3)C(=O)C2=CN1Cc1ccccc1 (stereo not drawn)	none
Oc1ccc(N2CCN(c3ccnc4cc(Cl)ccc34)CC2)cc1	none
CCOC(=O)c1sc(N/N=C/c2cc(Br)c(O)c(OC)c2)nc1C	PME-1 primary 28.4
COc1ccc([C@@H]2Sc3ccccc3NC(=O)[C@@H]2O)cc1	none
CCOc1cc(N(CC)CC)ccc1/C=C(/C#N)c1nc2ccccc2[nH]1	PME-1 primary 30
COc1ccccc1OCCn1nnc2ccccc21	none
Cc1cc(C)nc(SCC(=O)Nc2ccc(Br)cn2)n1	none
O=C(NCCNC(=O)c1ccccc1Cl)c1ccco1	none
O=C(COC(=O)COc1ccc(Br)cc1)NCc1ccccc1	none (no result: GSTO1 inh, Fam108B counter)
CC(C)c1cc(NC(=O)CCl)on1	GSTO1 inh 104
CCOC(=O)c1sc(NC(=O)c2ccc(Cl)s2)cc1C	none
CC(C)(C)c1ccc(NC(=O)C2=CC=CN3CCS(=O)(=O)N=C23)cc1	PME-1 primary 55 (no result: GSTO1 inh, Fam108B counter)
OCC#Cc1ncc(C(F)(F)F)cc1Cl	GSTO1 inh 83
Cc1ccc(NS(=O)(=O)c2cccc3nsnc23)cc1C	none
C=CCN=c1scc(-c2ccco2)n1/N=C/c1ccc(O)c(O)c1O	PME-1 primary 29
COc1cc2c(cc1NC(=O)c1cccnc1)oc1ccccc12	PME-1 primary 28
COC(=O)C(NC(C)=O)(Nc1ccccn1)C(F)(F)F (stereo not drawn)	none
NC(=O)c1c(NC(=O)c2ccccc2)sc2c1CCC2	none
O=C(NNc1nc2c(F)cccc2s1)c1cc(=O)c2ccccc2o1	PME-1 primary 55
Cc1cc([N+](=O)[O-])cc2c1NC(=O)C2(O)N1CCCC(C)C1 (stereo not drawn)	GSTO1 inh 37.0
COc1cc(C2Nc3cccc4cccc(c34)N2)ccc1O	PME-1 primary 27
CN=c1scc(-c2cccs2)n1/N=C/c1ccc(O)c(O)c1O	PME-1 primary 31
Cc1ccc(-n2nc3c(N4CCC(C(=O)NCCc5cccs5)CC4)nnc(C)c3c2C)cc1	none
Cc1cc(C(=O)OCC(=O)Nc2cc(S(=O)(=O)N(C)C)ccc2C)c2ccccc2n1	PME-1 primary 28.3
Cc1ccc(Cl)cc1-c1ccc(C=Nc2ccc(N3CCOCC3)cc2)o1	none
COCCNC(=O)c1ccc2c(c1)S(=O)(=O)c1cc(Cl)ccc1C2=O	none (no result: GSTO1 inh, Fam108B counter)
COc1ccc(N=Nc2nc3ccc(Br)cc3n2C)cc1	PME-1 primary 41.4
CC1Sc2ccc(S(=O)(=O)N3CCC(C(=O)N(C)Cc4ccco4)CC3)cc2NC1=O (stereo not drawn)	none
Cc1sc2ncnc(NCCCN3CCCC3=O)c2c1C	GSTO1 inh 37
CCCN(c1ccccc1F)S(=O)(=O)c1cc(-c2cc(C)no2)ccc1OC	none
CC(C)(C)c1ccc(COn2c(=O)c(-c3ccco3)[n+]([O-])c3ccccc32)cc1	GSTO1 inh 43
O=C(CNc1ccc(F)cc1)N/N=C/c1c(O)ccc2ccccc12	PME-1 primary 37
CC(C)c1cc(Nc2cccc(O)c2)cc(C(C)C)c1O	GSTO1 inh 42
O=C(O)c1ccc(NC2=C(N3CCOCC3)C(=O)c3ccccc3C2=O)cc1	GSTO1 inh 46
